This note sets out measurements from PubChem BioAssay.

The nature of test [1]: binders of probe aFSTL3 on microarray, primary screen, stem cell growth factor project, biochemical, small-molecule microarray, fluorescence 635/667 (AID 1064).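 Also: measures binding of the biotinylated anti-FSTL3 antibody to printed compounds.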 The following applies: higher = more signal.
A short description of test [2]: binders from COS7 lysate, DM2A8 probe, primary screen, torsin A project, cell lysate, small-molecule microarray, fluorescence 635/667 (AID 1065). The following applies: higher = more signal, COS7 lysate expressing mutant human TOR1A.
A short description of test [3]: binders of probe aFGF2 on microarray, primary screen, stem cell growth factor project, biochemical, small-molecule microarray, fluorescence 635/667 (AID 1067).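 Also: measures binding of biotinylated aFGF2 protein to printed compounds on slides; z-score merges feature fluorescence and signal-to-noise across triplicate slides.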 The settings on record: higher = more signal.
The nature of test [4]: binders of probe aFGF10 on microarray, primary screen, stem cell growth factor project, biochemical, small-molecule microarray, fluorescence 635/667 (AID 1071).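 Also: score merges 667 nm spot intensity and signal to noise from triplicate slides.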 The settings on record: higher = more signal.
Test [5] has as its target Neurogenic locus notch homolog protein 2 (Homo sapiens) (UniProt Q04721). Nature of the test: Notch2 binders on small-molecule microarrays, primary screen, biochemical, small-molecule microarray, 635 nm fluorescence, stem cell growth factors (AID 1073). The settings on record: Notch2 binding, higher = more signal.
Test [6] has as its target Pro-neuregulin-1, membrane-bound isoform (Homo sapiens) (UniProt Q02297). As to the kind of experiment: NRG1 binders on small-molecule microarrays, primary screen, psychiatric disease protein project, biochemical, small-molecule microarray, fluorescence 635/667 (AID 1075).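 Also: score combines 667 nm spot fluorescence with signal to noise.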 The settings on record: NRG1 binding, 635 nm fluorescence, higher = more signal.
Test [7] has as its system Neuregulin-1 EGF-like domain. As to the kind of experiment: binders of neuregulin-1 EGF-like domain, primary screen, biochemical, small-molecule microarray, 635 nm fluorescence (AID 1081).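 Also: binding of the protein to compounds printed on small-molecule microarray slides.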 The settings on record: small-molecule microarray binding, higher = more signal.
Test [8] in a line: FRG1 promoter luciferase signal modulators, primary screen, FRG1 inhibition for FSHD, cell-based, C2C12 myotubes, firefly/Renilla luciferase, luminescence (AID 1084). The following applies: higher = more signal, called active from +8 up or from −8 down.
Test [9] in a line: binders of probe aFST on microarray, primary screen, stem cell growth factor project, biochemical, small-molecule microarray, fluorescence 635/667 (AID 1086).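 Also: score merges 667 nm fluorescence with signal-to-noise of each printed compound spot.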 The settings on record: higher = more signal.
The nature of test [10]: binders of probe aHhip on microarray, primary screen, stem cell growth factor project, biochemical, small-molecule microarray, fluorescence 635/667 (AID 1087).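 Also: score merges spot fluorescence at 667nm with spot signal to noise ratio.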 The settings on record: higher = more signal.
In test [11] the test system is PRMT1 (protein arginine N-methyltransferase 1). Nature of the test: PRMT1 binders on small-molecule microarrays, primary screen, biochemical, small-molecule microarray, 635 nm fluorescence (AID 1088).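 Also: binding of Prmt1 protein to compounds spotted on small-molecule microarray slides.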 The following applies: small-molecule microarray binding, higher = more signal.
A short description of test [12]: yeast growth modulation, basal conditions, primary screen, YJM789 clinical isolate, OD600, 24 h (AID 1089).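 Also: growth of clinical yeast isolate S. cerevisiae YJM 789 seeded 1000 cells per well; test concentration not given here.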 The settings on record: S. cerevisiae YJM789 growth, higher = more signal, called active from +8 up or from −8 down.
Test [13] can be described thus: fission yeast growth modulation, primary screen, strain 972, OD600, 24 h, no modulator (AID 1090).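 Also: basal condition with compound alone and no growth modifier present; test concentration not given here.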 The settings on record: S. pombe 972 growth, higher = more signal, called active from +8 up or from −8 down.
The nature of test [14]: S. cerevisiae growth modulation with rapamycin, primary screen, strain BY4716, OD600, 96 h (AID 1091). Also: test concentration not given here. The settings on record: higher = more signal, called active from +8 up or from −8 down.
The target in test [15] is Torsin-1A-interacting protein 2 (Homo sapiens) (UniProt Q8NFQ8). As to the kind of experiment: LULL1 binders on small-molecule microarray, primary screen, cell lysate, human LULL1 lysate, 635/667 nm fluorescence (AID 1092).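 Also: probe is lysate of COS7 cells overexpressing human LULL1; score merges per-feature 667 nm fluorescence with signal-to-noise.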 The following applies: hLULL1 lysate binding, 635 nm fluorescence, higher = more signal.
Test [16] is described as follows: E. coli growth modulation, two-sided OD650, primary screen, E. coli filamentation project, strain DRC41, 24 h (AID 1093).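 Also: MC1000 strain lacking acrAB efflux and sulA so SOS filamentation is blocked; test concentration not given here.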 The settings on record: OD650, 24 h, higher = more signal, called active from +8 up or from −8 down.
A short description of test [17]: small-molecule microarray binders of probe aLefty2, primary screen, biochemical, biotinylated probe, 635/667 nm fluorescence (AID 1094).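 Also: score merges spot fluorescence near 667 nm with spot signal-to-noise ratio.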 The settings on record: higher = more signal.
Test [18] deals with Noggin (protein binding on small-molecule microarray). Nature of the test: Noggin binders on small-molecule microarray, primary screen, biochemical, 635/667 nm fluorescence (AID 1095).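 Also: score merges 667 nm feature fluorescence with signal to noise over triplicate slides.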 The settings on record: 635 nm fluorescence, higher = more signal.
Test [19] concerns the target Neurogenic locus notch homolog protein 3 (Homo sapiens) (UniProt Q9UM47). Nature of the test: NOTCH3 binders on small-molecule microarray, primary screen, biochemical, 635/667 nm fluorescence (AID 1096). The settings on record: NOTCH3 binding, 635 nm fluorescence, higher = more signal.
The nature of test [20]: small-molecule microarray binders of probe aEGFR, primary screen, biochemical, biotinylated probe, 635/667 nm fluorescence (AID 1097).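 Also: probe is a biotinylated anti-EGFR antibody binding compounds printed on slides; score combines fluorescence near 667 nm and signal to noise of each spot.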 The settings on record: higher = more signal.

Molecules are shown by their SMILES. The source made the active and inactive calls.

Sequence of Pro-neuregulin-1, membrane-bound isoform (Homo sapiens) (Q02297 whole entry, looked up, the tested form may be a part, canonical isoform): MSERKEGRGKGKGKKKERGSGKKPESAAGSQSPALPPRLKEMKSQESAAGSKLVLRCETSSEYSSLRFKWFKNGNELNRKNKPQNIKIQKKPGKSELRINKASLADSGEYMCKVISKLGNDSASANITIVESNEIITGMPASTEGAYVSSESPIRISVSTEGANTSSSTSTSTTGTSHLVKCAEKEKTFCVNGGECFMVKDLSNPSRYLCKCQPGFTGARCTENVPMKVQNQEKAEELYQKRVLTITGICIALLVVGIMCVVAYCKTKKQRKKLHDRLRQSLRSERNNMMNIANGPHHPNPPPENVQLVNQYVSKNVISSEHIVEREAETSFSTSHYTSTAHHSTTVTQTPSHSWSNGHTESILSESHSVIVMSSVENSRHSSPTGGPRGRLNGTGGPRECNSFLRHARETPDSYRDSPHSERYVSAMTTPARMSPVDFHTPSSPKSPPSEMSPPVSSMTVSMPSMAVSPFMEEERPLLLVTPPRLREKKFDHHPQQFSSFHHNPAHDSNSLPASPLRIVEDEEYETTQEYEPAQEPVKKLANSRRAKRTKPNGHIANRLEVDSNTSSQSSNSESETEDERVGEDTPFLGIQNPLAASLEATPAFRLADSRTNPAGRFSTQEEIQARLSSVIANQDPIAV
Sequence of Torsin-1A-interacting protein 2 (Homo sapiens) (Q8NFQ8 whole entry, looked up): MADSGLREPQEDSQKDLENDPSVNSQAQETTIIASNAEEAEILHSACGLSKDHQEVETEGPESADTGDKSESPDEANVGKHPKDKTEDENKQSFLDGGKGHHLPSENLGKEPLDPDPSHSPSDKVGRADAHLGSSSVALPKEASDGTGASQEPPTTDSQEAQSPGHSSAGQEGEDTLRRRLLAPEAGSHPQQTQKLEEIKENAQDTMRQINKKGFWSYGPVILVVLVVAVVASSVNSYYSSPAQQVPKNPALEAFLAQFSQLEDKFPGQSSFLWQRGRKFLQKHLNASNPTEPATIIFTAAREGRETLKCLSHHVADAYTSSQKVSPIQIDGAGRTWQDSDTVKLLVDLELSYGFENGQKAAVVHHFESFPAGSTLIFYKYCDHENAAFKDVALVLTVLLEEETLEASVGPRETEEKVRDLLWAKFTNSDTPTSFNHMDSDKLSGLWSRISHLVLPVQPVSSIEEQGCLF
Sequence of Neurogenic locus notch homolog protein 3 (Homo sapiens) (Q9UM47 whole entry, looked up): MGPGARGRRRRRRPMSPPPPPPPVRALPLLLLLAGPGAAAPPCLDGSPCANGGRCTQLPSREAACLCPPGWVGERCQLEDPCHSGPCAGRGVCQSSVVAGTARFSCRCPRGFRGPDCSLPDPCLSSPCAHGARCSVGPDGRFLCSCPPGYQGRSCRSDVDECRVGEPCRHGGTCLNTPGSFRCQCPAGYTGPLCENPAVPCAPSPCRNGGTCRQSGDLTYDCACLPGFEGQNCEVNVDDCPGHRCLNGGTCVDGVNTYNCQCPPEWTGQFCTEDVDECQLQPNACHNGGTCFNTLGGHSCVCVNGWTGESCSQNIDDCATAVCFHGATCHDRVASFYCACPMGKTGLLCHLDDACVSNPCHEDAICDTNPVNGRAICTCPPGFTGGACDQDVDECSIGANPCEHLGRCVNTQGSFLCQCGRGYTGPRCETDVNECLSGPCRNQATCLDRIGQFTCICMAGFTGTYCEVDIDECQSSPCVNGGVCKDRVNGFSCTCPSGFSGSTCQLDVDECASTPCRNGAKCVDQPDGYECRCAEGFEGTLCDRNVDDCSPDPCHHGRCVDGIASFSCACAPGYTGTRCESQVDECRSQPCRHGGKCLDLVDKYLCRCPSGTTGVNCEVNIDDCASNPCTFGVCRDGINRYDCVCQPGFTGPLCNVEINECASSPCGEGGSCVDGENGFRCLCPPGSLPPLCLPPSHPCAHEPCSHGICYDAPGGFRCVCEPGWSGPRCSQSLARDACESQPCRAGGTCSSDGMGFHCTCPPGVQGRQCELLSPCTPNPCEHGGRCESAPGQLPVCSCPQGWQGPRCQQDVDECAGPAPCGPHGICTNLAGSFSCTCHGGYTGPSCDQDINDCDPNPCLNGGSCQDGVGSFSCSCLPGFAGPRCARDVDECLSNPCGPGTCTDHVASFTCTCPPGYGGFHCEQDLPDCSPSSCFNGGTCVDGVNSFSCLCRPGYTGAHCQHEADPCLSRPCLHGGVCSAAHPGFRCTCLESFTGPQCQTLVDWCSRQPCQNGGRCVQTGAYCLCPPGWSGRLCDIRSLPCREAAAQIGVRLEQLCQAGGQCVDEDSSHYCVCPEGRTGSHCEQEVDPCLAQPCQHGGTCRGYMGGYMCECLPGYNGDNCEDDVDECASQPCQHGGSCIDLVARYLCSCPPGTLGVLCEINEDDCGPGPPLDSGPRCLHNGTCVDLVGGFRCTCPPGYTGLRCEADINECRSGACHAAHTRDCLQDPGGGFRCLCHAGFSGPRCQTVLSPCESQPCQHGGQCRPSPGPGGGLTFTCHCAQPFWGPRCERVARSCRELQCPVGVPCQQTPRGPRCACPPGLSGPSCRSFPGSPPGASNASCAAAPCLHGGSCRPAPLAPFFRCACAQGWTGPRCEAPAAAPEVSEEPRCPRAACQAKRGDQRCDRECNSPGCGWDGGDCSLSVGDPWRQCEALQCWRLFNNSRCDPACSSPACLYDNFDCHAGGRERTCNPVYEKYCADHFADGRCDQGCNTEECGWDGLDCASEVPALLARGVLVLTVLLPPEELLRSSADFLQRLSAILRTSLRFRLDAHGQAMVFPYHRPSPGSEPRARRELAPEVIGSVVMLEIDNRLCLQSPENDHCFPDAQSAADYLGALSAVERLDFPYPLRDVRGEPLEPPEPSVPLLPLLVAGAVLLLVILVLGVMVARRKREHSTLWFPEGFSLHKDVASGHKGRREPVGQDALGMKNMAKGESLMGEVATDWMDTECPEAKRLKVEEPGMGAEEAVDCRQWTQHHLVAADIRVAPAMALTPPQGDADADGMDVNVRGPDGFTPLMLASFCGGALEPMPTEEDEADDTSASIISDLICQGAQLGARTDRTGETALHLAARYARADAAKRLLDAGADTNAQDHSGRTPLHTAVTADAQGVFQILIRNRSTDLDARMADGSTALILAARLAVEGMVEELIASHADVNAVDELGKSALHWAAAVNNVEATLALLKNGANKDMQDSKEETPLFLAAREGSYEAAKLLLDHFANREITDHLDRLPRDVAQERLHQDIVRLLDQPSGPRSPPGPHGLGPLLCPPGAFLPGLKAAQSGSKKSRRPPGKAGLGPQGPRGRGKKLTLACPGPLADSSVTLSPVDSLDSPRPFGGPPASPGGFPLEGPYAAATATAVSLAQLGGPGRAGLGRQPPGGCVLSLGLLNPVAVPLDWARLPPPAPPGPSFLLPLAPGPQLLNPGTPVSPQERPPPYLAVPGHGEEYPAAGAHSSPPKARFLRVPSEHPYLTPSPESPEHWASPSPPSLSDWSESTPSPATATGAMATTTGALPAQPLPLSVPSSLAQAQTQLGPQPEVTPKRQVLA

`C=C(C)[C@@H]1CC=C(C(O)C2C=CC3C(=O)N(C)C(=O)C3N2Nc2ccccc2)CC1` (stereo not given in full): the composite z-score was 0.301 in [1]; 0.122 in test [2]; -0.0216 in test [3]; 0.394 in [4]; 1.27 in test [5]; 0.624 in [6]. In addition, the composite z-score amounted to 0.928 in test [7]; 0.577 in test [9]; 0.176 in test [10]; 1.12 in test [11]; 1.16 in test [15]; 0.118 in test [17]. The figures for the composite z-score in test [18], in [19] and in test [20] were 0.728, 1.08 and 0.0044, respectively. Also, the z-score in [8] was 0.283 (inactive); in test [12] it was 0.821 (inactive); in test [13] it was -0.329 (inactive); in test [14] it was 1.92 (inactive); in test [16], -1.03 (inactive).

In the case of `C=C(COC)/C(=C/C[C@H](OC(C)=O)c1ccc(CO)o1)c1cc(C(=O)OC)ccc1OC`, the composite z-score is -0.113 in test [1]; 0.183 in [2]; -0.129 in test [3]; 0.779 in test [4]; -0.925 in [5]; 0.0136 in test [6]. Besides, the composite z-score in test [7] is 0.7; in test [9], -0.0787; in test [10], 0.0749; in test [11] it was 0.404; in test [15], 1.67; in test [17], -0.142. In addition, the composite z-score was 0.493 in test [18], 0.217 in [19] and -0.284 in test [20]. For the same molecule, the z-score in [8] is 0.0728 (inactive); in test [12], 0.517 (inactive); in test [13], -0.131 (inactive); in test [14] it was 0.0604 (inactive); in test [16], 0.796 (inactive).

`CC(C)C(CO)N1C(=O)[C@@H]2C3C(=O)OCCC/C=C\[C@H]3OC23C=CCN(CCN2CCOCC2)C(=O)[C@@H]13` (stereo not given in full): the composite z-score in test [1] was -0.364; in [2] it was -0.306; in test [3] it was -0.116; in [4] it was -0.294; in [5] it was -0.853; in test [6] it was -0.197. The composite z-score is 0.366 in test [7]; -0.139 in test [9]; 0.0623 in [10]; 0.463 in test [11]; -0.272 in test [15]; -0.245 in [17]. The composite z-score in [18] was 0.0867; in test [19], 0.0008; in test [20] it was -0.146. Also, the z-score was 1.3 (inactive) in test [8]; 0.366 (inactive) in [12]; -0.21 (inactive) in [13]; 0.205 (inactive) in test [14]; -0.241 (inactive) in test [16].

On to `CCOC(=O)C[C@H]1[C@H](OC(=O)c2cc3ccccc3oc2=O)[C@@H](NC(=O)c2ccccc2)c2cc(OCCCO)ccc2N1C(=O)c1ccc2ccccc2n1`, for which the composite z-score in [1] is -0.408; in test [2], -0.373; in [3], -0.0878; in test [4], 0.8; in test [5], 0.889; in test [6], 0.0325. For the same molecule, the composite z-score in test [7] is 1.18; in test [9], 0.312; in test [10] it was -0.0346; in test [11], 0.258; in test [15], 0.852; in test [17], -0.193. For the same molecule, the values for the composite z-score in [18], in [19] and in test [20] were 0.918, 0.662 and -0.0828, respectively. Moreover, the z-score was -0.757 (inactive) in [8]; 0.157 (inactive) in test [12]; -0.12 (inactive) in [13]; 0.0284 (inactive) in test [14]; 0.368 (inactive) in [16].

With `COC(=O)[C@@]1(Cc2ccc(F)cc2)[C@H]2c3cc(C(=O)N(C)C)n(Cc4ccc(Cl)c(C(F)(F)F)c4)c3C[C@H]2CN1C(=O)c1ccccc1`, the composite z-score is 1.15 in test [1]; 1.65 in test [2]; -0.0355 in [3]; 0.215 in [4]; 1.74 in test [5]; 1.83 in test [6]. Also, the composite z-score was 1.31 in test [7]; 1.71 in [9]; -0.0296 in test [10]; 1.31 in test [11]; 3.62 in test [15]; 0.395 in [17]. Further, the composite z-score was -0.602 in test [18], 1.02 in test [19] and 0.231 in test [20]. For the same molecule, the z-score in test [8] is 1.3 (inactive); in [12], 0.44 (inactive); in test [13], 1.29 (inactive); in [14], 1.69 (inactive); in test [16], -0.824 (inactive).
